Assay outcomes: PubChem BioAssay, several laboratories
697 NFkB inh – inhibitors of PMA/ionomycin-induced NF-kB reporter, 697 cells, primary screen, B-cell NF-kB inhibitor project, cell-based, luminescence, uHTS; 697 B-cell NF-kB luciferase reporter, 16 h; inhibition, % at 4 µM; hit rate 0.33% among 330,000; AID 435022, 2010; in the data active means inhibition above about 35%
Jurkat NFkB inh – inhibitors of induced NF-kB luciferase reporter, primary screen, TCR NF-kB activation inhibitor project, cell-based, luminescence, uHTS; Jurkat, PMA/ionomycin-induced NF-kB luciferase reporter; inhibition, % at 4 µM; hit rate 0.53% among 330,000; AID 435003, 2010; in the data active means inhibition above about 50%
Gli-Sufu antag – Gli-Sufu pathway antagonists, primary screen, luciferase luminescence, Sufu-KO-LIGHT cells, uHTS; hit rate 0.74% among 340,000; AID 588413, 2011; inhibition, % at 5 µM; Sufu-KO-LIGHT fibroblasts, Gli luciferase reporter luminescence;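 active means inhibition above about 55%, limit read from the data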;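 further: 0% = DMSO-treated cells and 100% = wells with medium but no cells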
Beta apoptosis – inhibitors of cytokine-induced beta cell apoptosis, primary screen, luminescence. INS-1E cytokine-induced death, ATP luminescence, 48 h; percent of positive-control rescue, neutral wells zero. protection from apoptosis, % (concentration not given with the values). hit rate 0.8% among 300,000. AID 435005, 2010;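 active means Every replicate reaches about 75%, or at least half do and their mean reaches it too, limit read from the data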;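 further: 0% = cytokine-treated negative control wells and 100% = positive control rescue; higher means more ATP so stronger rescue from cytokine killing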
Jurkat NFkB conf – PMA/ionomycin-induced NF-kB reporter inhibitors, Jurkat retest, confirmation, T-cell NF-kB inhibitor project, cell-based, luminescence, single concentration. Jurkat NF-kB luciferase, 16 h. hit rate 27% among 2,700. shares compounds with Jurkat NFkB inh. inhibition, % at 4 µM;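 active means inhibition reaching about 45% at 4 µM in either replicate, limit read from the data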;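 further: plate controls were PMA/ionomycin stimulated DMSO wells for no effect and unstimulated DMSO wells for full effect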
An asterisk follows results filed as active; . = no result given. Only some compounds are listed: those with a hit (about 1.8% of all), similar ones and a draw of the others.

SMILES	697 NFkB inh	Jurkat NFkB inh	Gli-Sufu antag	Beta apoptosis	Jurkat NFkB conf
O=c1c2sc(-c3ccccc3)cc2nc2n1CCCCC2	-208.8	-166.2	-92.2	-2.1	-123.3
CCOc1cc(C(F)(F)F)cnc1/C(N)=N/O	-2.1	-7.7	7.4	-10.9	.
CCCCC(=O)Nc1nc(C)c(-c2csc(Nc3ccccc3OC)n2)s1	14.6	17.6	-1.1	4.2	.
Cc1ccc(-c2nnc(SCc3ccccc3F)o2)cc1	-149.1	-165.4	-67.1	-4.2	-72.5
COc1cccc(-c2cc(=O)c3cc(NC(=O)c4ccc(N(C)C)cc4)ccc3[nH]2)c1	-111.0	87.3*	44.4	4.3	57.1*
C=CCCC(=O)Nc1nc(C)c(-c2csc(Nc3ccccc3OC)n2)s1	-36.5	53.0*	-6.7	5.9	16.1
O=C1CCC(C(=O)NCCCn2ccnc2)N1 (configuration not stated)	12.5	8.9	8.0	-7.9	.
CCc1ccc(NC(=O)C(=S)NC2CCCCC2)cc1	-133.2	-181.7	-28.6	.	-76.3
Cc1ccc(Cc2cnc(N3C(=N)SC(c4ccccc4)C3=O)s2)cc1 (configuration not stated)	0.9	8.2	0.1	0.3	.
CCOc1ccc2c(c1)OC(c1ccc(OC)cc1)(C(F)(F)F)NC2=O (configuration not stated)	-11.8	56.6*	-16.3	5.5	39.8
CCCNC(=O)Cn1cnc2sc(C(=O)Nc3ccc4c(c3)OCO4)c(C)c2c1=O	1.1	-9.9	-11.2	-1.1	.
COc1cc(NC(=O)c2csc(N)n2)cc(C(=O)Nc2cccc(C(F)(F)F)c2)c1	-33.3	63.8*	9.2	19.3	-1.0
Cc1ccc(NC(=S)N2CCC(c3ccccc3)C2)c(Cl)c1 (configuration not stated)	-199.5	-165.3	-80.8	3.1	-98.0
CC1(C)CC(=O)C=C(Nc2ccc([N+](=O)[O-])cc2)C1	-27.2	-14.9	5.5	-4.6	.
COc1ccc(-c2nnc(SCc3ccccc3F)o2)cc1OC	-28.2	-30.3	5.3	-7.5	.
CCOC(=O)C1(Cc2cccc(Cl)c2)CCCN(C(=O)CCC(=O)N(C)C)C1 (configuration not stated)	-0.2	0.8	-5.2	-0.2	.
CCCNC(=O)C1CC(=O)N(c2ccc(OCc3ccc(F)cc3)cc2)C1 (configuration not stated)	-32.8	-151.8	-51.7	-9.3	-75.2
O=C(Cc1ccc([N+](=O)[O-])cc1)Nc1ccc2c(c1)C(=O)NC2=O	-0.5	-9.0	-6.4	0.8	.
CN1C2=CC=CC=CC2=[N+](C)C12C([N+](=O)[O-])=CC(=[N+]([O-])[O-])C=C2[N+](=O)[O-] (configuration not stated)	-80.0	72.6*	-8.5	-0.4	19.2
COc1ccc(OC)c(NC(=O)c2cc3c(Cl)nc4ccccc4c3s2)c1	30.7	-1.1	9.7	7.6	.
Cc1ccc(-c2nc3sc4c(c3c(=O)n2N)CCCC4)cc1	-192.3	-187.8	-79.1	2.2	-121.9
CC(Sc1nnnn1C)C(=O)Nc1ccc2c(c1)OCCO2 (configuration not stated)	7.6	1.4	-9.3	4.3	.
CCN(CCCNC(=O)CC(C(=O)N1CCc2ccccc21)n1ccnc1)c1cccc(C)c1 (configuration not stated)	7.5	7.2	4.6	-6.9	.
COc1ccc(N=C2SCC(c3ccc([N+](=O)[O-])cc3)=NN2CCO)cc1	-51.9	19.6	-14.6	5.0	.
Cc1ccc(C)c(NS(=O)(=O)c2ccc(-c3cnc(C4CC4)o3)cc2)c1	-211.1	61.2*	48.0	46.9	60.0*
SMILES	697 NFkB inh	Jurkat NFkB inh	Gli-Sufu antag	Beta apoptosis	Jurkat NFkB conf
CCc1ccc(NC(=O)NC2CCCCCCC2)cc1	-209.9	-147.1	-94.9	7.5	.
Brc1ccccc1-c1nnc(-c2cccnc2)o1	-41.6	-24.9	-45.9	-1.7	.
Cc1ccc(C(=O)Nc2cc3ccccc3oc2=O)cc1	0.6	78.6*	29.3	30.5	77.4*
COc1ccc(Oc2nc3c(c(=O)n(C)c(=O)n3C)n2Cc2cccc(OC)c2)cc1	-14.2	12.5	16.2	-6.1	.
CCCC[C@@H](CN[C@H](C)CNC)NCC1CCC(C(C)(C)C)CC1 (some centres not stated)	18.5	52.6*	15.6	93.4*	25.9
COc1cccc(-c2cc(=O)c3cc(NC(=O)c4ccccc4)ccc3[nH]2)c1	-60.3	89.5*	21.0	17.2	51.8*
COc1cc(C(C)=O)ccc1OCC(=O)NCCCn1nc(C)cc1C	6.3	5.6	4.5	0.0	.
O=C(Nc1ccc(N2CCCC2)c(Cl)c1)c1cccnc1	-3.3	-6.0	-79.2	4.9	.
COc1cccc(C(=O)Nc2ccc3nc(N4CCN(c5ncccn5)CC4)cc(C)c3c2)c1OC	-28.3	19.1	.	23.6	.
Cc1c(C(=O)N2CCN(c3ccc([N+](=O)[O-])cc3)CC2)oc2ccccc12	14.1	50.8*	9.9	10.5	32.0
Cc1ccc(-c2nn3c(C)nnc3c3ccccc23)cc1S(=O)(=O)NCCO	18.1	-4.9	3.2	4.8	.
COc1cccc(NC(=O)c2ccc3c(c2)CCCC3)c1	-20.9	-153.5	-96.6	1.0	-118.3
O=C(Nc1nnc(SCC(=O)N2CCCCC2)s1)c1ccc(F)cc1F	-3.3	-10.5	14.4	3.3	.
COc1ccc(C2c3ccc4ccccc4c3Oc3ncn(CCCN(C)C)c(=N)c32)cc1 (configuration not stated)	8.9	52.2*	7.7	111.6*	22.4
Brc1ccc(-c2cn3ccccc3n2)s1	-245.4	-166.3	-31.1	-2.5	-101.5
O=C(Nc1ccccn1)c1cc2cc([N+](=O)[O-])ccc2s1	-9.9	-155.6	-49.4	-6.4	-94.7
O=C(c1ccco1)N1CCN(C(=O)N2c3ccccc3Sc3ccccc32)CC1	-74.1	58.9*	52.5	43.9	55.4*
COc1ccc(C(=O)Nc2nc3ccccc3s2)cc1OC	-141.3	-68.5	-102.9	2.5	.
COc1cc(/C=C/C(=O)O)ccc1O	23.7	5.7	0.3	.	.
COc1ccccc1C1c2ccc3ccccc3c2Oc2ncn(CCCO)c(=N)c21 (configuration not stated)	-31.4	17.9	17.8	13.0	.
CC(C)C[C@H]1CNC(=S)N1CC1CCN(CC2CCCC2)CC1	.	.	36.3	.	.
COc1ccc(C(=O)NCC(=O)N2CCCCC2)cc1OC	-0.7	-7.4	-5.1	-3.5	.
O=C(Nc1ccc(Br)cc1)NC1CCCCCCC1	-218.9	-178.7	-105.5	13.7	-81.4
Cc1c(C(=O)OCc2ccccc2)[nH]c2c1C(=O)CC(c1ccco1)C2 (configuration not stated)	-7.7	62.6*	51.3	22.6	39.2
Cc1cc(C)c2c(n1)nn1c(NCCCN3CCOCC3)cc(C)nc21	.	.	0.2	.	.
O=C(O)c1ccc(COc2ccc(CO)cc2Cl)cc1	-60.7	-5.8	-22.6	0.9	.
Cc1ccc(COc2ccccc2-c2cc(C(=O)N/N=C/c3cccnc3)[nH]n2)cc1	-12.2	53.5*	-4.3	3.7	-1.5
